This passage reports Potency results from PubChem BioAssay AID493169 (National Center for Advancing Translational Sciences (NCATS), 2011).

Records with an inconclusive call do not appear. Where a call stands in place of a potency, no number is given. Calls of active or inactive are those of the source. The call rests on the fitted dose curve; in most records, active means well fitted inhibition curve with a large enough effect; inconclusive means small, poorly fitted or top-dose-only effect; inactive means flat fitted curve, though single readings scatter.
Potency means the concentration at half of the fitted maximal effect.

The test can be described thus: CHOP2 Reporter Counterscreen Assay for Inhibitors of Ubiquitin-specific Protease USP2a.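 Further: activated enterokinase alone at 50 pM in a cell-free format rather than USP2a or CHOP2; nearly all actives have a fitted effect of over 55% in size.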 To be noted: purified enterokinase, fluorogenic substrate, 485/531 nm; series mostly up to 38.3 µM. The method, boiled down:
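Fluorescence (485/531 nm) read 10 min after adding 25nM reporter substrate to 50 pM activated EK preincubated 30 min RT with compound; Tris pH 8.0/CaCl2/CHAPS buffer. Data normalized to buffer-alone inhibition; concentration-response curves fitted.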
As for `N#CCc1ccc(NC(=O)/C=C/c2ccc([N+](=O)[O-])o2)cc1`, the Potency was 10 µM (active). Turning to `CC(C)c1ccc(C2=C(O)c3ccccc3C(=O)C2=O)cc1`, the Potency result is “inactive”. `CC(C)OCCCNC(=O)CN1C(=O)CC(C)(C)S(=O)(=O)c2ccccc21`: the Potency result was “inactive”. With `O=C1Nc2ccccc2SC(c2ccccc2)C1O` (configuration not stated), the Potency is 7.94 µM (active). Regarding `Cc1ccc(-c2nc(N/N=C/c3ccncc3)c3ccccc3n2)cc1`, the Potency entry was “inactive”.

As to `CC1CCCC(N2CCN(C(=O)c3cccc(F)c3)CC2)C1` (configuration not stated), the Potency entry is “inactive”.

Take `Cc1ccc2c(c1)c1c3n2CCN(C(=O)Cn2c(-c4ccccc4)noc2=O)C3CCC1` (configuration not stated): the Potency result was “inactive”.
